# Experimental data taken from PubChem BioAssay (Tox21).
# Values joined by “and” are separate entries in the source; they are usually repeats but may differ in a detail not shown here. Equal entries are not always repeated. Inconclusive results are not listed. A call without a number means that no potency is given here. A structure can be active in one record and inactive in another. Active and inactive are the calls of the source. Unless noted, calls come from the whole dose curve; as a rule, active = well fitted curve in the direction sought with a large enough effect in the repeat runs; inconclusive = weak or mixed curves; inactive = no such curve, though single readings can be large; an effect the other way counts as inactive or inconclusive.
# Experiments:
# [1] = qHTS assay to identify small molecule antagonists of the androgen receptor (AR) signaling pathway using the MDA cell line in the presence of 0.5 nM R1881 - cell viability counter screen (AID 1259242); note: nearly all actives have a fitted effect of over 45% in size; note: potency is the fitted concentration of half-maximal effect
# Outline: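 Live-cell protease activity was measured by CellTiter-Fluor fluorescence after 30 min. Before that, MDA-kb2 MMTV-luciferase cells had 16 hr at 37C without CO2, exposed to test compounds and 0.5 nM R1881 final.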
# [2] = biological target: Estrogen receptor (Homo sapiens) (UniProt P03372); experiment: qHTS assay to identify small molecule antagonists of the estrogen receptor alpha (ER-alpha) signaling pathway using the BG1 cell line in the presence of 0.1 nM 17-beta-estradiol (AID 1259244); note: nearly all actives have a fitted effect of over 50% in size; note: potency is the fitted concentration of half-maximal effect
# Estrogen receptor (Homo sapiens), sequence (P03372 whole entry, looked up): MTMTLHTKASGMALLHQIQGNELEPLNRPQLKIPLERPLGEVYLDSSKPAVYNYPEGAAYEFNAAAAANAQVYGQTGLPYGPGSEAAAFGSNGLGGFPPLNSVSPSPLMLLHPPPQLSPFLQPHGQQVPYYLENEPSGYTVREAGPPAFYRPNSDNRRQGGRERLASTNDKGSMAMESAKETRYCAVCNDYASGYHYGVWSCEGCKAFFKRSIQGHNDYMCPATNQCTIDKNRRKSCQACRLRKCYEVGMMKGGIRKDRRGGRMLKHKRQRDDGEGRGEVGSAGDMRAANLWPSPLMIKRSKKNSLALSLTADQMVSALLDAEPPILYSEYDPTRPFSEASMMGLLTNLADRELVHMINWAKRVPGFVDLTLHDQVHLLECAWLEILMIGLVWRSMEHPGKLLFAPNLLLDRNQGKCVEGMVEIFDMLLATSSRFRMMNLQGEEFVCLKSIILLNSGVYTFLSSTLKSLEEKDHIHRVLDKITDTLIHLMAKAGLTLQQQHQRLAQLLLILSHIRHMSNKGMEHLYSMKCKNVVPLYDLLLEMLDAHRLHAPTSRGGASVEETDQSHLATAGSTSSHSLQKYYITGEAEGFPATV
# Outline: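 Luciferase luminescence (ONE-Glo, 30 min at room temperature) was read after 22 hr at 37C exposure to compounds plus 17beta-estradiol at 0.1 nM final. Cells were VM7Luc4E2 with endogenous ER-alpha and an ERE-driven luciferase, pre-cultured 5 days in hormone-depleted medium.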
# [3] = qHTS assay to identify small molecule HDAC inhibitors (AID 1259364); note: nearly all actives have a fitted effect of over 45% in size; note: potency is the fitted concentration of half-maximal effect
# Outline: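 Luminescence read after 30 min room-temperature HDAC-Glo incubation measures cellular class I/II HDAC activity. Compounds were applied for 2 hr at 37 C to HCT-116 wild-type cells seeded the day before.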
# [4] = qHTS assay to identify small molecule HDAC inhibitors - cell viability counter screen (AID 1259365); note: series mostly up to about 92 µM; nearly all actives have a fitted effect of over 50% in size
# Outline: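 Measured quantity is CellTiter-Glo luminescence from wild-type HCT-116 cells after compound incubation of 2hr at 37C, 5% CO2; reagent developed 30min at room temperature.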
# [5] = qHTS assay to identify small molecule agonists of the sonic hedgehog signaling (Shh) pathway - cell viability counter screen (AID 1259366); note: nearly all actives have a fitted effect of over 50% in size; note: potency is the fitted concentration of half-maximal effect
# Outline: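 In quantitative high-throughput format, 3T3 Gli1-Luc cells were exposed to compounds for 24hr and multiplexed for viability using CellTiter-Fluor, incubated 1hr at 37C before the fluorescence read.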
# [6] = qHTS assay to identify small molecule antagonists of the sonic hedgehog signaling (Shh) pathway - cell viability counter screen (AID 1259367); note: nearly all actives have a fitted effect of over 55% in size; note: potency is the fitted concentration of half-maximal effect
# Outline: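 Conditioned medium drove Shh signaling in 3T3 Gli1-Luc cells exposed to compounds at 37C and 5% CO2. Viability was determined from CellTiter-Fluor fluorescence, with reagent incubated 1 hr after 23 hr of treatment.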
# [7] = qHTS assay to identify small molecule agonists of the sonic hedgehog signaling (Shh) pathway (AID 1259368; calls by dose curve; note: nearly all actives have a fitted effect of over 15% in size; note: potency is the fitted concentration of half-maximal effect)
# Outline: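 Luminescence was read after 30 min at room temperature with luciferase reagent. Before that, 3T3Gli1-Luc cells (NIH/3T3 clone, stable Gli1-Luc reporter; 2,000/well) were exposed to compounds for 24 hr at 37C, 5% CO2, compounds being added 4 hr post-plating.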
# [8] = qHTS assay to identify small molecule antagonists of the sonic hedgehog signaling (Shh) pathway (AID 1259369; calls by dose curve; note: nearly all actives have a fitted effect of over 45% in size; note: potency is the fitted concentration of half-maximal effect)
# Outline: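 Antagonist mode: compound added to 3T3 Gli1-Luc cells followed by conditioned-medium stimulation, 24 h at 37 C, 5% CO2. Inhibition taken as loss of Gli1-driven luciferase luminescence.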
# [9] = biological target: Estrogen receptor beta (Homo sapiens) (UniProt Q92731); experiment: qHTS assay to identify small molecule agonists of the estrogen receptor beta (ER-beta) signaling pathway (AID 1259377; active = well fitted activation curve with a large enough effect in the signal ratio in the repeat runs, not every such curve was filed as active; the % refers to the signal ratio)
# Estrogen receptor beta (Homo sapiens), sequence (Q92731 whole entry, looked up): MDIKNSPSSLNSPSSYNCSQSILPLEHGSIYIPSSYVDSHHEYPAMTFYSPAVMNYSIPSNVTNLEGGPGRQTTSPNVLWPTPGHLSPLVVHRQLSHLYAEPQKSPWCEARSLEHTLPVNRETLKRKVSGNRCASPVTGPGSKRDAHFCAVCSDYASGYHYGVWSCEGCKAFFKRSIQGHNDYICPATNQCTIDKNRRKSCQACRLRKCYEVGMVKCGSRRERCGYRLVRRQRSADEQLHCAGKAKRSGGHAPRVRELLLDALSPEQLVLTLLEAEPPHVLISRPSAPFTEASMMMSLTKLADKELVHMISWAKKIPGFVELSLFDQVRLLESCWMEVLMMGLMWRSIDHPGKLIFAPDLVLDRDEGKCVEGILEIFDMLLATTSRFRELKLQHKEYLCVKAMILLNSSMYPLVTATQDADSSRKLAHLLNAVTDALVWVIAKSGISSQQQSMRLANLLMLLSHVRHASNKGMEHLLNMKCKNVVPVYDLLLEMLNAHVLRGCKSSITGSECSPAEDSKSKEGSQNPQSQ
# Outline: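 Reporter cells (HEK293T, ER-beta-UAS-bla) receive compounds or DMSO after a 6 hr pre-incubation. They then incubate 16 hr at 37C/5% CO2, and fluorescence from LiveBLAzer B/G substrate is measured after 2 hours at room temperature.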
# [10] = biological target: Estrogen receptor beta (Homo sapiens) (UniProt Q92731); experiment: qHTS assay to identify small molecule antagonists of the estrogen receptor beta (ER-beta) signaling pathway (AID 1259378; active = well fitted inhibition curve with a large enough effect in the signal ratio in the repeat runs, not every such curve was filed as active; the % refers to the signal ratio; note: potency is the fitted concentration of half-maximal effect)
# Outline: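 ER-beta-UAS-bla HEK293T (GripTite) cells in 2% charcoal-stripped FBS medium were preincubated 6 hr at 37C, dosed with compound, then stimulated with 1 nM E2 (final) for 16 hr; beta-lactamase reporter read by B/G FRET fluorescence after 2 hr substrate loading.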
# [11] = qHTS assay to identify small molecule agonists of the androgen receptor (AR) signaling pathway in the presence of an antagonist - cell viability counter screen (AID 1259379); note: nearly all actives have a fitted effect of over 25% in size; note: potency is the fitted concentration of half-maximal effect
# Outline: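 Cytotoxicity counter-screen run in the same wells as the nilutamide-challenged (3.0 µM final) AR agonist assay in MDA-kb2 cells. Compounds tested at 15 concentrations for 16 h, 37 °C without CO2; CellTiter-Fluor fluorescence read.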
# [12] = qHTS assay to identify small molecule agonists of the estrogen receptor beta (ER-beta) signaling pathway - cell viability counter screen (AID 1259380); note: nearly all actives have a fitted effect of over 30% in size; note: potency is the fitted concentration of half-maximal effect
# Outline: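 Cell viability counter screen: CellTiter-Glo luminescence (30 min, room temperature) measured in the same wells as the beta-lactamase readout, after 16 hr compound exposure at 37C of ER-beta-bla HEK293T cells in 2% charcoal-stripped FBS medium.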
# [13] = qHTS assay to identify small molecule antagonists of the estrogen receptor beta (ER-beta) signaling pathway - cell viability counter screen (AID 1259382); note: nearly all actives have a fitted effect of over 55% in size; note: potency is the fitted concentration of half-maximal effect
# Outline: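 Cytotoxicity was measured in the same wells by CellTiter-Glo luminescence after 30 min at room temperature. Cells were ER-beta-bla HEK293T in charcoal-stripped serum, given compound together with 1 nM E2 and incubated 16 h at 37C.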
# [14] = biological target: Estrogen receptor (Homo sapiens) (UniProt P03372); experiment: qHTS assay to identify small molecule agonists of the estrogen receptor alpha (ER-alpha) signaling pathway in the presence of an antagonist (AID 1259383; calls by dose curve; note: nearly all actives have a fitted effect of over 15% in size; note: potency is the fitted concentration of half-maximal effect; for activation: top concentration of the series differs between compounds)
# Outline: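 Agonist-mode confirmation run in the presence of 10.0nM (final) ICI-182,780 antagonist. The reporter was ERE-driven luciferase in VM7Luc4E2 cells, grown in charcoal-stripped serum. Cells were exposed to 15-concentration compound series for 22hr, then ONE-Glo luminescence was read.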
# [15] = qHTS assay to identify small molecule agonists or antagonists of the thyroid stimulating hormone receptor (TSHR) signaling pathway - wild type cell line counter screen (AID 1259384; calls by dose curve)
# Outline: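 Wild-type HEK293 cells were plated 18 h at 37 C/5% CO2, pin-dosed with compound plus Ro20-1724 medium, held 30 min at room temperature, then given cAMP-d2 and anti-cAMP-cryptate; fluorescence was read after 1 h. Fifteen concentrations, triplicate.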
# [16] = biological target: Thyrotropin receptor (Homo sapiens) (UniProt P16473); experiment: qHTS assay to identify small molecule antagonists of the thyroid stimulating hormone receptor (TSHR) signaling pathway (AID 1259385; calls by dose curve; note: nearly all actives have a fitted effect of over 20% in size)
# Thyrotropin receptor (Homo sapiens), sequence (P16473 whole entry, looked up): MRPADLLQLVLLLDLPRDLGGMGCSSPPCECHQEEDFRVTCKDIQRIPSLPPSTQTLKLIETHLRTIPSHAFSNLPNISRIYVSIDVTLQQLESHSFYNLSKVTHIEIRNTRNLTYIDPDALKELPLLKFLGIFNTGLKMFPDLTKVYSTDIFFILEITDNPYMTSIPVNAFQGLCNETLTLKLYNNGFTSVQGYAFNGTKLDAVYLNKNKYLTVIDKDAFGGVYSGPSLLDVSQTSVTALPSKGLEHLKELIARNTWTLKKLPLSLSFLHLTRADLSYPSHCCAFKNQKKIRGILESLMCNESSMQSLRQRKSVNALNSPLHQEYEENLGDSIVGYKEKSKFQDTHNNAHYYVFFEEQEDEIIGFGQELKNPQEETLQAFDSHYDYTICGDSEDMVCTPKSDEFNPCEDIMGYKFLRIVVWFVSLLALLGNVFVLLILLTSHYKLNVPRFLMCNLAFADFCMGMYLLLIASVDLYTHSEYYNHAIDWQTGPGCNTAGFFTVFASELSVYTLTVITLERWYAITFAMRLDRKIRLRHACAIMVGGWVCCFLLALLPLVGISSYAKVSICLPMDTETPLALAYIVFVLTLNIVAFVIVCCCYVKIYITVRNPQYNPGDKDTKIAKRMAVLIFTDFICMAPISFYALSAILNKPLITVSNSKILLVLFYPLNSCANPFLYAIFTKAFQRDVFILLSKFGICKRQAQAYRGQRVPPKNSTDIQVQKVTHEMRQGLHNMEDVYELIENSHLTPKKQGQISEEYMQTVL
# Outline: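 TSHR-HEK293 cells were plated and held 18 h at 37C/5% CO2, then given compound plus Ro20-1724 and stimulated with TSH at 1.5 ng/mL final. After 30 min at room temperature, cAMP was detected with cAMP-d2/anti-cAMP-cryptate (1 h) by fluorescence.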
# [17] = qHTS assay to identify small molecule agonists of the estrogen receptor alpha (ER-alpha) signaling pathway in the presence of an antagonist - cell viability counter screen (AID 1259386); note: nearly all actives have a fitted effect of over 30% in size; note: potency is the fitted concentration of half-maximal effect
# Outline: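 Compounds tested at 15 concentrations for 22 h at 37C alongside 10.0nM (final) ICI-182,780 antagonist, in VM7Luc4E2 cells grown in phenol red-free, charcoal-stripped medium. Viability read by CellTiter-Fluor fluorescence after 1 h reagent incubation.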
# [18] = qHTS assay to identify small molecule phospholipidosis (PLD) inducers (AID 1259344; active = well fitted curve in the direction sought with a large enough effect; an effect the other way counts as inactive or inconclusive)
# Outline: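 After 4 h attachment on collagen I, HepG2 cells were dosed with compound alongside LipidTOX Red, kept 24 h at 37 C, fixed, and imaged for lamellar phospholipid pits.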
SMILES,Potency [1],Potency [2],Potency [3],Potency [4],Potency [5],Potency [6],Potency [7],Potency [8],Potency [9],Potency [10],Potency [11],Potency [12],Potency [13],Potency [14],outcome [15],Potency [16],Potency [17],Potency [18]
C1CCC(SSC2CCCCC2)CC1,inactive,inactive,inactive,inactive,inactive,inactive,inactive,inactive,inactive,inactive,inactive,inactive,inactive,inactive,inactive,inactive,inactive,–
O=c1[nH]c(=O)n([C@H]2C[C@H](O)[C@@H](CO)O2)cc1F,inactive,inactive,inactive,inactive,inactive,inactive,inactive,–,inactive,–,inactive,0.15 µM (active),–,inactive,inactive,inactive,inactive,inactive
CCC(CC)(CC(=O)Nc1cccc(/C=C/c2nc(C3CCC3)cs2)c1)C(=O)O,inactive,inactive,–,inactive,inactive,inactive,inactive,–,–,–,–,7.5 µM (active),–,–,–,–,inactive,inactive
O=C(O)[C@H](O)[C@@H](O)[C@H](O[C@@H]1O[C@H](CO)[C@H](O)[C@H](O)[C@H]1O)[C@H](O)CO,inactive,inactive,inactive,inactive,inactive,inactive,inactive,–,inactive,inactive,inactive,–,inactive,inactive,inactive,inactive,inactive,inactive
Cc1ccc(C(C)C)cc2c(C)ccc1-2,inactive,inactive,inactive,inactive,inactive,inactive,inactive,–,inactive,inactive,inactive,inactive,inactive,inactive,inactive,inactive,inactive,inactive
CCc1ccc(Br)cc1,inactive,inactive,inactive,inactive,inactive,inactive,inactive,inactive,inactive,inactive,inactive,inactive,inactive,inactive,inactive,inactive,–,–
CC(C)NC[C@@H](O)COc1ccc(CC(N)=O)cc1,inactive,inactive,inactive,inactive,inactive,inactive,inactive,–,–,–,inactive,inactive,inactive,inactive,inactive,inactive,inactive,inactive
CCCCCCCCCCCCCC[N+](C)(C)C,23.5 µM (active),2.96 µM (active) and 3.85 µM (active) and 26.6 µM (active),inactive,inactive,21 µM (active) and 27.3 µM (active) and inactive,inactive,inactive,27.3 µM (active) and 531 nM (active),–,–,33.2 µM (active) and 24.3 µM (active) and 10.6 µM (active),26.4 µM (active) and 27.3 µM (active),26.4 µM (active) and 30.6 µM (active) and 33.5 µM (active),inactive,–,–,inactive,inactive
O=C(O)c1cc(=O)c2ccccc2o1,inactive,inactive,inactive,inactive,inactive,inactive,inactive,inactive,inactive,inactive,–,inactive,inactive,inactive,inactive,inactive,inactive,inactive
OC12N=C(c3ccccc3)SC1Cc1cc(Cl)ccc12 (stereo unspecified),inactive,inactive,27.3 µM (active),inactive,inactive,inactive,2.73 µM (active),inactive,inactive,61.1 µM (active),inactive,–,inactive,1.93 µM (active),–,–,–,–
C=Cc1ccccc1C=C,inactive,inactive,inactive,inactive,inactive,inactive,inactive,inactive,inactive,inactive,inactive,inactive,inactive,inactive,inactive,inactive,inactive,–
O=C(Nc1ccc2c(O)c(N=Nc3ccc(N=Nc4ccc(S(=O)(=O)O)cc4)cc3)c(S(=O)(=O)O)cc2c1)c1ccccc1,27.3 µM (active),27.3 µM (active),inactive,–,10.9 µM (active),21.7 µM (active),inactive,inactive,inactive,inactive,21.7 µM (active),inactive,inactive,–,inactive,inactive,13.7 µM (active),–
O=C(O)c1ccc2cc(C(=O)O)ccc2c1,inactive,inactive,–,inactive,inactive,inactive,inactive,inactive,inactive,inactive,inactive,inactive,inactive,inactive,inactive,–,inactive,–
COc1cc(C)ccc1O,inactive,inactive,inactive,inactive,inactive,inactive,–,inactive,–,inactive,inactive,inactive,inactive,inactive,inactive,inactive,inactive,–
CCCCN(CCCC)CC(O)c1cc(Cl)cc2c1-c1ccc(Cl)cc1/C2=C/c1ccc(Cl)cc1 (stereo unspecified),inactive,inactive,inactive,inactive,26.6 µM (active),–,–,–,inactive,–,–,29.8 µM (active),–,inactive,inactive,inactive,–,–
